Measurements reported in the supplement of paper PMC10849652.
About 7,900 targets were measured; listed, in parts, are those with a hit and a random draw of the rest. About 0.6% of all pairs of compound and target were hits. Unmarked numbers belong to inactive results.

Columns and labels:
Assay in all cases: log2 fold change, soluble protein after heating vs DMSO (PISA); higher = thermal stabilisation; K562 cells, 10 uM, 30 min; active = over 0.2 and 3.5 SD of the protein, either way, in both replicates (recomputed)
IRAK-1-4 Inhibitor I = compound: C1COCCN1CCN2C3=CC=CC=C3N=C2NC(=O)C4=CC(=CC=C4)[N+](=O)[O-] [IRAK-1-4 Inhibitor I]
Procedure, shortened: (§1)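 K562 cells at 2×10^6 cells/mL were treated for 30 min with 10 μM compound, and aliquots were heated for 3 min over 48°C-58°C before pooling. Extraction used PBS with 0.5% NP-40 at 4°C, and soluble protein was the supernatant after 21,000xg for 90 min, measured by TMTpro 16plex LC-MS/MS with channel sums equalised. Thermal stability values, relative to control samples and from duplicates, are log2 fold changes.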

ibrutinib = compound: C=CC(=O)N1CCC[C@@H](n2nc(-c3ccc(Oc4ccccc4)cc3)c3c(N)ncnc32)C1 [ibrutinib]
Procedure, shortened: as §1

[1] = compound: CC(=O)c1cnc2ccc(-c3cc(Cl)c(O)c(Cl)c3)nc2c1N[C@H]1CC[C@H](CN(C)C)CC1
Procedure, shortened: as §1

ralimetinib = compound: CC(C)(C)Cn1c(N)nc2ccc(-c3[nH]c(C(C)(C)C)nc3-c3ccc(F)cc3)nc21 [ralimetinib]
Procedure, shortened: as §1

[2] = compound: CC(C)(O)CC(=O)NCCn1ccc2ncnc(Nc3ccc(Oc4cccc(C(F)(F)F)c4)c(Cl)c3)c21
Procedure, shortened: as §1

[3] = compound: CC(C)C1=C2N=C(C=C(N2N=C1)NCC3=CC=CC=C3)NCCCCCCN
Procedure, shortened: as §1

[4] = compound: CC(C)C[C@@H](C=O)NC(=O)[C@H](CC(C)C)NC(=O)[C@H](CC(C)C)NC(=O)OCc1ccccc1
Procedure, shortened: as §1

pinometostat = compound: CC(C)N(C[C@H]1O[C@@H](n2cnc3c(N)ncnc32)[C@H](O)[C@@H]1O)[C@H]1C[C@@H](CCc2nc3cc(C(C)(C)C)ccc3[nH]2)C1 [pinometostat]
Procedure, shortened: as §1

[5] = compound: CC1=C(C(CC(=O)N1)C2=CC=C(C=C2)C(F)(F)F)C(=O)NC3=C(C=C4C(=C3)C=NN4)F
Procedure, shortened: as §1

[6] = compound: CC1=C(C2=C(C=C1)C(=O)C3=CC=CC=C3N2CCCN)C
Procedure, shortened: as §1

[7] = compound: CC1=C(C=C(C=C1)NC(=O)C2=CC(=CC=C2)C(C)(C)C#N)NC3=CC4=C(C=C3)N=CN(C4=O)C
Procedure, shortened: as §1

[8] = compound: CC1=C(C=C(C=C1)NC(=O)C2=CC(=CC=C2)N(C)C)NC(=O)C3=CC=C(C=C3)O
Procedure, shortened: as §1

[9] = compound: CC1=CC=C(C=C1)SC2=C3C=C(SC3=CN=C2)C(=O)N
Procedure, shortened: as §1

[10] = compound: CC1=NC(=CC=C1)C2=C(N=C(N2)C(C)(C)C)C3=CC4=NC=CN=C4C=C3
Procedure, shortened: as §1

Nexturastat A = compound: CCCCN(Cc1ccc(C(=O)NO)cc1)C(=O)Nc1ccccc1 [Nexturastat A]
Procedure, shortened: as §1

vemurafenib = compound: CCCS(=O)(=O)Nc1ccc(F)c(C(=O)c2c[nH]c3ncc(-c4ccc(Cl)cc4)cc23)c1F [vemurafenib]
Procedure, shortened: as §1

[11] = compound: CCCS(=O)(=O)Nc1ccc(F)c(C(=O)c2c[nH]c3ncc(Cl)cc23)c1F
Procedure, shortened: as §1

[12] = compound: CCCc1cc(C)[nH]c(=O)c1CNC(=O)c1cc(-c2ccnc(N3CCN(C)CC3)c2)cc2c1cnn2C(C)C
Procedure, shortened: as §1

givinostat = compound: CCN(CC)Cc1ccc2cc(COC(=O)Nc3ccc(C(=O)NO)cc3)ccc2c1 [givinostat]
Procedure, shortened: as §1

barasertib = compound: CCN(CCCOc1ccc2c(Nc3cc(CC(=O)Nc4cccc(F)c4)[nH]n3)ncnc2c1)CCOP(=O)(O)O [barasertib]
Procedure, shortened: as §1

EVC2 (UniProt Q86UK5)
log2 fold change (IRAK-1-4 Inhibitor I): 0.052
log2 fold change (ibrutinib): 0.032
log2 fold change [1]: -0.061
log2 fold change (ralimetinib): -0.15
log2 fold change [2]: 0.038
log2 fold change [3]: 0.064
log2 fold change [4]: 0.038
log2 fold change (pinometostat): -0.011
log2 fold change [5]: 0.091
log2 fold change [6]: -0.014
log2 fold change [7]: -0.263
log2 fold change [8]: -0.146
log2 fold change [9]: -0.006
log2 fold change [10]: -0.018
log2 fold change (Nexturastat A): 0.046
log2 fold change (vemurafenib): -0.073
log2 fold change [11]: -0.054
log2 fold change [12]: 0.16
log2 fold change (givinostat): 0.06
log2 fold change (barasertib): -0.064

CTSB (UniProt P07858)
log2 fold change (IRAK-1-4 Inhibitor I): -0.009
log2 fold change (ibrutinib): 0.032
log2 fold change [1]: 0.013
log2 fold change (ralimetinib): -0.044
log2 fold change [2]: 0.011
log2 fold change [3]: -0.426 (active)
log2 fold change [4]: 0.037
log2 fold change (pinometostat): -0.031
log2 fold change [5]: 0.042
log2 fold change [6]: -0.053
log2 fold change [7]: -0.035
log2 fold change [8]: -0.069
log2 fold change [9]: 0.022
log2 fold change [10]: 0.029
log2 fold change (Nexturastat A): -0.059
log2 fold change (vemurafenib): -0.041
log2 fold change [11]: -0.008
log2 fold change [12]: -0.025
log2 fold change (givinostat): -0.007
log2 fold change (barasertib): 0.015

DCTN1 isoform 4 (UniProt Q14203)
Sequence of UniProt Q14203 (Q14203 whole entry, looked up): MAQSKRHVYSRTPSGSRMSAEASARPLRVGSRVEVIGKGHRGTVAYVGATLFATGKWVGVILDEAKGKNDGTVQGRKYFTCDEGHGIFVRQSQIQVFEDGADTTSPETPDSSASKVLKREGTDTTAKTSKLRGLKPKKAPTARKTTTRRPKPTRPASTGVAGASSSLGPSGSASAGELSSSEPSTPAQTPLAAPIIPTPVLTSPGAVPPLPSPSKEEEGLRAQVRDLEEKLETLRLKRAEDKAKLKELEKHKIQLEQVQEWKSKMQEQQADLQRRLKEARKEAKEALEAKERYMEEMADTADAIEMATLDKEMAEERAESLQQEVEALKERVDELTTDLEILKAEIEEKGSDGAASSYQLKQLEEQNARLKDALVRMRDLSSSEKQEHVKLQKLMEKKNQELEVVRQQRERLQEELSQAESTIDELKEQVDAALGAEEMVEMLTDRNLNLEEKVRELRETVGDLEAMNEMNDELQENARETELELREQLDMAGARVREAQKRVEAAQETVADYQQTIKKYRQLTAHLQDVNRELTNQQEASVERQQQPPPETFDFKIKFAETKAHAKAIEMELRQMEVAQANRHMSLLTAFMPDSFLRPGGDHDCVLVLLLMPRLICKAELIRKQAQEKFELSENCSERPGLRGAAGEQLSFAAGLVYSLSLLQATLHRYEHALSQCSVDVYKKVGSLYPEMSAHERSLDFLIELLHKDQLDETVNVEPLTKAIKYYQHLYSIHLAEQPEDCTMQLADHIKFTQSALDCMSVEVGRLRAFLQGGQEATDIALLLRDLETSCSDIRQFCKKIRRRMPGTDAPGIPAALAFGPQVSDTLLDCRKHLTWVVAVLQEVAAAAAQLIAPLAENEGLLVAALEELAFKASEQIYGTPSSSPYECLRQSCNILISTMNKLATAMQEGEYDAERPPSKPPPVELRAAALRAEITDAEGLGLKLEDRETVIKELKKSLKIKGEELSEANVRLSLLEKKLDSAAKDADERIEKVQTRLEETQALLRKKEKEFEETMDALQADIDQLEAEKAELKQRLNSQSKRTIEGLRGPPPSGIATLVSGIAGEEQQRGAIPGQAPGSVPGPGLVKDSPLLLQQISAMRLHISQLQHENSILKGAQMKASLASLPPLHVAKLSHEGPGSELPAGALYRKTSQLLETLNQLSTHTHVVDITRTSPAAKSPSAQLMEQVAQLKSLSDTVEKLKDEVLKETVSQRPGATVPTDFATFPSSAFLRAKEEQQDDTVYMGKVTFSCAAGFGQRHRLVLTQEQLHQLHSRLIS
log2 fold change (IRAK-1-4 Inhibitor I): -0.101
log2 fold change (ibrutinib): -0.02
log2 fold change [1]: -0.001
log2 fold change (ralimetinib): 0.114
log2 fold change [2]: -0.086
log2 fold change [3]: -0.303 (active)
log2 fold change [4]: 0.07
log2 fold change (pinometostat): 0.138
log2 fold change [5]: -0.002
log2 fold change [6]: 0.019
log2 fold change [7]: 0.022
log2 fold change [8]: -0.017
log2 fold change [9]: 0.015
log2 fold change [10]: -0.039
log2 fold change (Nexturastat A): 0.116
log2 fold change (vemurafenib): -0.015
log2 fold change [11]: 0.019
log2 fold change [12]: 0.102
log2 fold change (givinostat): 0.104
log2 fold change (barasertib): 0.033

FAM50A (UniProt Q14320)
Sequence of UniProt Q14320 (Q14320 whole entry, looked up): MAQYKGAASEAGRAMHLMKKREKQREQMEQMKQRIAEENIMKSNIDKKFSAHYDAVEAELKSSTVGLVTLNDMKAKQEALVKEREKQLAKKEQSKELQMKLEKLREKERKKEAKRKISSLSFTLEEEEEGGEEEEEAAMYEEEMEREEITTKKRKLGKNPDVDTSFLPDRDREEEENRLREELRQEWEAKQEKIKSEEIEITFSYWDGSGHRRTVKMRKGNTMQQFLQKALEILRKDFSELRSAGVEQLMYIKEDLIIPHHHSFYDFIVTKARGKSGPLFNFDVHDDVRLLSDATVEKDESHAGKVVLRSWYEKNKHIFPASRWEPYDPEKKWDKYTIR
log2 fold change (IRAK-1-4 Inhibitor I): -0.014
log2 fold change (ibrutinib): -0.011
log2 fold change [1]: -0.01
log2 fold change (ralimetinib): -0.029
log2 fold change [2]: -0.027
log2 fold change [3]: 0
log2 fold change [4]: 0.043
log2 fold change (pinometostat): -0.016
log2 fold change [5]: -0.026
log2 fold change [6]: 0.053
log2 fold change [7]: 0.041
log2 fold change [8]: -0.059
log2 fold change [9]: 0.019
log2 fold change [10]: 0.057
log2 fold change (Nexturastat A): -0.069
log2 fold change (vemurafenib): 0.049
log2 fold change [11]: 0.035
log2 fold change [12]: 0.014
log2 fold change (givinostat): 0.102
log2 fold change (barasertib): 0.026

EDC4 (UniProt Q6P2E9)
Sequence of UniProt Q6P2E9 (Q6P2E9 whole entry, looked up): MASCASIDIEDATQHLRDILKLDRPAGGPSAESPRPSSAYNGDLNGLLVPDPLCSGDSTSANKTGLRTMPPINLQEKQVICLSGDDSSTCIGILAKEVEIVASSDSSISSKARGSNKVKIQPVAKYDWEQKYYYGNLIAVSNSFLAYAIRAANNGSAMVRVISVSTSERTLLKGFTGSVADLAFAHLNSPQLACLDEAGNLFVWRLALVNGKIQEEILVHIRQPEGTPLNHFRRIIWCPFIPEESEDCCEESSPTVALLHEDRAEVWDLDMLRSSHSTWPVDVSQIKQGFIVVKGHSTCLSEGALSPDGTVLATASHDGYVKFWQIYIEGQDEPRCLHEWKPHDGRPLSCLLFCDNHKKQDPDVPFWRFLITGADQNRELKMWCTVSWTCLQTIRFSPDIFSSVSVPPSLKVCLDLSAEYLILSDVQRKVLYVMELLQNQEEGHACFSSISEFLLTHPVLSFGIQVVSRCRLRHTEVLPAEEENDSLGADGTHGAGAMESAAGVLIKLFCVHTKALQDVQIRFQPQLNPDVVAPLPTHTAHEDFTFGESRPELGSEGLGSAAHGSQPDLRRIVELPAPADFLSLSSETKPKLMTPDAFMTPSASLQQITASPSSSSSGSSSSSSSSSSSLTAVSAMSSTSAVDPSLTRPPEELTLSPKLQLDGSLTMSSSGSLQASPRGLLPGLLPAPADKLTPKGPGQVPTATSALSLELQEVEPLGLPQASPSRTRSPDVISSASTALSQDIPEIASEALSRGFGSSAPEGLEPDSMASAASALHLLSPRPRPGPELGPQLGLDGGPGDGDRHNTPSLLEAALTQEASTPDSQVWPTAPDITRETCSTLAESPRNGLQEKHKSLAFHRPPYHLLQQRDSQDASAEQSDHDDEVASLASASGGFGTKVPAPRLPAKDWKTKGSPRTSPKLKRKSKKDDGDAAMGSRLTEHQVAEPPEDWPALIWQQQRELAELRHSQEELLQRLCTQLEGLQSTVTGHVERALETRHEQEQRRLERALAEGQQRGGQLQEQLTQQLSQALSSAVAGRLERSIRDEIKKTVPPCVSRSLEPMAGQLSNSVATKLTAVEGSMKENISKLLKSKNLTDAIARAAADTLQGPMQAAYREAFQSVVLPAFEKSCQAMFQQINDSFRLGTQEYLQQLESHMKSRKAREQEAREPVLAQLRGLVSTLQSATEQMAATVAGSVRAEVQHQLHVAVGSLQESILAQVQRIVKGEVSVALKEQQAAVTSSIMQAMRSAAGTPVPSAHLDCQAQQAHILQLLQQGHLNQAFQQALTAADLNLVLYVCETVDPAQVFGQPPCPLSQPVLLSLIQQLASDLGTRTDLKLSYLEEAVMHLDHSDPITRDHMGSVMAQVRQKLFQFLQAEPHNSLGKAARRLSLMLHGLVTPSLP
log2 fold change (IRAK-1-4 Inhibitor I): -0.041
log2 fold change (ibrutinib): -0.001
log2 fold change [1]: -0.387 (active)
log2 fold change (ralimetinib): 0.019
log2 fold change [2]: 0.007
log2 fold change [3]: -0.181
log2 fold change [4]: 0.022
log2 fold change (pinometostat): 0.05
log2 fold change [5]: -0.016
log2 fold change [6]: -0.032
log2 fold change [7]: 0.004
log2 fold change [8]: -0.048
log2 fold change [9]: -0.022
log2 fold change [10]: -0.035
log2 fold change (Nexturastat A): 0.022
log2 fold change (vemurafenib): 0.035
log2 fold change [11]: 0.03
log2 fold change [12]: 0.029
log2 fold change (givinostat): 0.031
log2 fold change (barasertib): 0.057

EFL1 (UniProt Q7Z2Z2)
Sequence of UniProt Q7Z2Z2 (Q7Z2Z2 whole entry, looked up): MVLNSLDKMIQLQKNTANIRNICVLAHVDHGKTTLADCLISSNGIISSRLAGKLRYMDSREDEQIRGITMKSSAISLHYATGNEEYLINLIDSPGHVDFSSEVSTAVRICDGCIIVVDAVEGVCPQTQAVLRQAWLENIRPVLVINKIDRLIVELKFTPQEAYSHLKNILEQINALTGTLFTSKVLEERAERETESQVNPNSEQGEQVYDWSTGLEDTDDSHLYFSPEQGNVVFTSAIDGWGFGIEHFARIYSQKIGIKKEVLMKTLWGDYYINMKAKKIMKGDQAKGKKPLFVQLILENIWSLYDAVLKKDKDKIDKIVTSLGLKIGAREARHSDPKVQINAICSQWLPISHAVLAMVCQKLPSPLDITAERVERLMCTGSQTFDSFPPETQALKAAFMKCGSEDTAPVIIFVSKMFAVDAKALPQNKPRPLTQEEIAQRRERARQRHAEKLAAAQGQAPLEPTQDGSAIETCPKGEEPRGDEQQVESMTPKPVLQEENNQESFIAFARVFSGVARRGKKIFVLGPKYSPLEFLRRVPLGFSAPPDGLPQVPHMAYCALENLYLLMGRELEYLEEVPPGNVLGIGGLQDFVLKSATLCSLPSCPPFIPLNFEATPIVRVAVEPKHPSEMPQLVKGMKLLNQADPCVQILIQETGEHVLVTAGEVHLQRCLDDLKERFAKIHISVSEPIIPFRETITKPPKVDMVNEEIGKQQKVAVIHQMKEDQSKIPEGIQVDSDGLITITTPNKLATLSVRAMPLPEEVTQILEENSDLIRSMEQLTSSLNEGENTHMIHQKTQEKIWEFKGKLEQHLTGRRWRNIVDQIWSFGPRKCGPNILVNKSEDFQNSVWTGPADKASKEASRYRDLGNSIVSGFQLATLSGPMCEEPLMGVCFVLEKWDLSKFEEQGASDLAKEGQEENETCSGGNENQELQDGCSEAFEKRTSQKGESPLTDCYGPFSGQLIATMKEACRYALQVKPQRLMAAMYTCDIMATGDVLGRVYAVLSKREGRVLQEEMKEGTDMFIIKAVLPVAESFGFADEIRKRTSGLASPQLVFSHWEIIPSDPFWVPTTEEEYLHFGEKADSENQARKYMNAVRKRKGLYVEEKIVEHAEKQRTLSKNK
log2 fold change (IRAK-1-4 Inhibitor I): 0.016
log2 fold change (ibrutinib): -0.019
log2 fold change [1]: -0.039
log2 fold change (ralimetinib): -0.004
log2 fold change [2]: -0.069
log2 fold change [3]: -0.103
log2 fold change [4]: 0.03
log2 fold change (pinometostat): 0.005
log2 fold change [5]: -0.009
log2 fold change [6]: -0.058
log2 fold change [7]: -0.025
log2 fold change [8]: 0.004
log2 fold change [9]: 0.016
log2 fold change [10]: 0.012
log2 fold change (Nexturastat A): -0.11
log2 fold change (vemurafenib): 0.04
log2 fold change [11]: 0.036
log2 fold change [12]: 0.008
log2 fold change (givinostat): 0.004
log2 fold change (barasertib): 0.05

EIF4E isoform 2 (UniProt P06730)
Sequence of UniProt P06730 (P06730 whole entry, looked up): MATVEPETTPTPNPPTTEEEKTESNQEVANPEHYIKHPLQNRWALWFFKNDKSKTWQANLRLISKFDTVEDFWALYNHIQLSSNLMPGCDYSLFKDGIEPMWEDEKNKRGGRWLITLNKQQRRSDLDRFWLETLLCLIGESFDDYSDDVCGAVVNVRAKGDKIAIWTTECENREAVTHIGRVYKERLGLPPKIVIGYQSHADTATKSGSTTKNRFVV
log2 fold change (IRAK-1-4 Inhibitor I): 0.066
log2 fold change (ibrutinib): 0.089
log2 fold change [1]: 0.308
log2 fold change (ralimetinib): -0.071
log2 fold change [2]: -0.016
log2 fold change [3]: 0.114
log2 fold change [4]: 0.012
log2 fold change (pinometostat): -0.057
log2 fold change [5]: -0.024
log2 fold change [6]: 0.027
log2 fold change [7]: 0.044
log2 fold change [8]: -0.035
log2 fold change [9]: 0.008
log2 fold change [10]: 0.02
log2 fold change (Nexturastat A): -0.078
log2 fold change (vemurafenib): 0.078
log2 fold change [11]: 0.109
log2 fold change [12]: -0.086
log2 fold change (givinostat): 0.012
log2 fold change (barasertib): -0.07

DSN1 (UniProt Q9H410)
Sequence of UniProt Q9H410 (Q9H410 whole entry, looked up): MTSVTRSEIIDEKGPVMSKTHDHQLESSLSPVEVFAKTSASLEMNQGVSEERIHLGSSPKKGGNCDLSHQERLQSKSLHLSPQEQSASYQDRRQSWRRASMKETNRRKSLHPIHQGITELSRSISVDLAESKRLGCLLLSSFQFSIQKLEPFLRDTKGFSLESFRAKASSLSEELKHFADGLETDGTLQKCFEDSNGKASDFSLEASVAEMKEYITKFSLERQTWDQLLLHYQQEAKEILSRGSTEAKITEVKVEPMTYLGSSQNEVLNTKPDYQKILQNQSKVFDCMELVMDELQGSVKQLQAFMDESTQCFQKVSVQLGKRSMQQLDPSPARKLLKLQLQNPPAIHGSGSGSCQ
log2 fold change (IRAK-1-4 Inhibitor I): -0.143
log2 fold change (ibrutinib): -0.038
log2 fold change [1]: -0.041
log2 fold change (ralimetinib): -0.131
log2 fold change [2]: -0.055
log2 fold change [3]: -0.106
log2 fold change [4]: 0.004
log2 fold change (pinometostat): -0.037
log2 fold change [5]: -0.036
log2 fold change [6]: -0.045
log2 fold change [7]: -0.02
log2 fold change [8]: -0.096
log2 fold change [9]: -0.003
log2 fold change [10]: 0.021
log2 fold change (Nexturastat A): 0.051
log2 fold change (vemurafenib): 0.133
log2 fold change [11]: 0.022
log2 fold change [12]: 0.004
log2 fold change (givinostat): 0.053
log2 fold change (barasertib): 0.075
